Experimental data from PubChem BioAssay (NCATS).
Inconclusive results are not listed. Active and inactive are the calls of the source. Unless noted, calls come from the whole dose curve; as a rule, active = well fitted curve in the direction sought with a large enough effect in the repeat runs; inconclusive = weak or mixed curves; inactive = no such curve, though single readings can be large; an effect the other way counts as inactive or inconclusive.

Key:
[1] = qHTS assay for small molecule antagonists of the retinoid-related orphan receptor gamma (ROR-gamma) signaling pathway - cell viability counter screen (AID 720652);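 note: CHO reporter cells with doxycycline-induced ROR-gamma expression; series mostly up to about 92 µM; compound exposure lasted 16 hr before ATP read; % is set by controls: 0 for no effect and ±100 for the full control effect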
Method in brief: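 Cytotoxicity counter screen: intracellular ATP (CellTiter-Glo luminescence) measured in the doxycycline-induced CHO RORE-luciferase reporter line after 16 hr compound exposure at 37 C, 5% CO2.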

[2] = qHTS assay for small molecule agonists of the antioxidant response element (ARE) signaling pathway measured by Nrf2-dependant transcriptional activity - cell viability counter screen (AID 720653); conditions: ARE-bla HepG2 viability, CellTiter-Glo ATP luminescence, 16 h; max response: active compounds read low; note: % is set by controls: 0 for no effect and ±100 for the full control effect
Method in brief: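 ARE-bla HepG2 cells treated with compounds for 16 h at 37C; this counter screen measures viability as intracellular ATP by CellTiter-Glo luminescence after 30 min at room temperature.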

[3] = qHTS assay for cell viability of HEK293 cells (AID 743288; active = well fitted curve in the direction sought with a large enough effect; an effect the other way counts as inactive or inconclusive; note: % is set by controls: 0 for no effect and ±100 for the full control effect; nearly all actives have a fitted effect of over 50% in size); conditions: ATP luminescence (CellTiter-Glo), 18 h; max response: active compounds read low
Method in brief: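 Viable-cell counts were inferred from luciferase-based ATP content in HEK293 cells seeded at 2,000/well, pre-incubated ≥5 h, then dosed with DMSO-solubilised compounds for 18 h at 37 C.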

[4] = target: Nuclear receptor subfamily 1 group I member 2 (Rattus norvegicus) (UniProt Q9R1A7); assay: qHTS assay for small molecule activators of the rat pregnane X receptor (rPXR) signaling pathway (AID 651751; call rule not given here; note: 0% is about no effect); conditions: rPXR reporter cells, luciferase (One-Glo), 24 h
[5] = qHTS assay for small molecule activators of the human pregnane X receptor (PXR) signaling pathway (AID 720659; call rule not given here; note: 0% is about no effect)

Nuclear receptor subfamily 1 group I member 2 (Rattus norvegicus), sequence (Q9R1A7 whole entry, looked up): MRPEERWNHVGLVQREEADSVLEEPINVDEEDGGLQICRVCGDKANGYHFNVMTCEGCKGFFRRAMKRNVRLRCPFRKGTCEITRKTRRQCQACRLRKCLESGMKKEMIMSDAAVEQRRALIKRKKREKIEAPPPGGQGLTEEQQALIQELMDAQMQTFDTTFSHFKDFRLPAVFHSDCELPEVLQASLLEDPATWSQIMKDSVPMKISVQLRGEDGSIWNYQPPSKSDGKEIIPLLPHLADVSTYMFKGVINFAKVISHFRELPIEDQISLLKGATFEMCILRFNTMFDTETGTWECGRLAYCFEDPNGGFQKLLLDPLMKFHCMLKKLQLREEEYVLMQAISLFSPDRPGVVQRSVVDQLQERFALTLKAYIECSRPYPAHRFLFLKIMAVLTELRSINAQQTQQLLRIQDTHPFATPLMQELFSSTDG

C=CC(=C)CCC=C(C)C
inactive: Potency [1] | max response [2] 6.84% | max response [3] 1.18% | max response [4] 2.22% | outcome [5]
